High-throughput results from PubChem.
Six1-Eya2 inh: Six1/Eya2 interaction inhibition. AlphaScreen GST-Six1/His-Eya2 binding, biochemical; stronger effect = lower value. activity change, % (no concentration beside the values). 0.56% of 360,000 active; in the data active means activity change below about -65%; inconclusive means mostly about -30% to -63%
Target sequence (O00167 whole entry, looked up): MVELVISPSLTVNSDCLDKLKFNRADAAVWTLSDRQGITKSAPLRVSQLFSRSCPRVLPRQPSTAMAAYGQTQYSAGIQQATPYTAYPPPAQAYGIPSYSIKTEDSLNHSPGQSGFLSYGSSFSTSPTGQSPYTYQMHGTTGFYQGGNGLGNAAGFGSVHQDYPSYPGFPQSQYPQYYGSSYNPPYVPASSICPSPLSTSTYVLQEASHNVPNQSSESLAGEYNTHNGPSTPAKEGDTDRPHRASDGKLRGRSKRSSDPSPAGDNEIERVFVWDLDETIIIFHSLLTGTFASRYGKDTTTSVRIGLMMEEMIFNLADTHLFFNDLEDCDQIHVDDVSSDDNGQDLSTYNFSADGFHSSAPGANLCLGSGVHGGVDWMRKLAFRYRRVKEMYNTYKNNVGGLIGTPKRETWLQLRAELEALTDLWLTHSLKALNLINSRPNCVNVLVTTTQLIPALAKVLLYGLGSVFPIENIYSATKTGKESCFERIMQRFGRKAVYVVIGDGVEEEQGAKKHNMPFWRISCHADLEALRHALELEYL
Target sequence (Q15475 whole entry, looked up): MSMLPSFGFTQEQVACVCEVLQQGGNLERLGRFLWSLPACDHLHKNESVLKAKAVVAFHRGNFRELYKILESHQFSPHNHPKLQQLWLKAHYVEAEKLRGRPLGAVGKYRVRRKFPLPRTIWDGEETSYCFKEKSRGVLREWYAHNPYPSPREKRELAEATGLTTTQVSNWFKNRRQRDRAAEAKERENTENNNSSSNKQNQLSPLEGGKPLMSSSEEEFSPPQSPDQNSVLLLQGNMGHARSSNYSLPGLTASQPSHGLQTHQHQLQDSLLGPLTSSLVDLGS
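GST-Six1 + His-Eya2 (5X stock: 250/500 nM); Tris pH 8.0, 300 mM NaCl, 0.05% BSA, 0.02% Tween 20; GSH donor/Ni acceptor beads; 1 h 37 °C dark; AlphaScreen readout.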
HP1b binding inh: blocks HP1-beta chromodomain binding to methylated histone tails; AID 540317; AlphaScreen HP1-beta / biotin-H3K9me3 peptide binding; 0.56% of 390,000 active; P83916; Potency, µM (series often up to 114 µM), hits mostly inhibitors; further: nearly all actives have a fitted effect of over 70% in size
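Compound inhibition of the preformed complex between 50 nM HP1-beta and 50 nM biotinylated H3K9me3 peptide was read by AlphaScreen. Buffer was PBS pH 7.4 with 0.01% Tween-20. Incubations ran 30 min at room temperature, with 10 ug/mL donor/acceptor beads.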
JMJD2A Tudor inh: blocks the human JMJD2A Tudor domain; O75164; Potency, µM (doses to about 114 µM), usual class: inhibitors; AlphaScreen JMJD2A-Tudor / H3K4me3 peptide binding; 4.4% of 390,000 active; AID 504339; further: nearly all actives have a fitted effect of over 50% in size
CtBP-E1A inh: CtBP/E1A binding inhibition. AlphaScreen GST-E1A/His-CtBP binding, 1536-well; stronger effect = lower value. activity change, % (concentration not given with the values). AID 651724. 0.49% of 340,000 active; in the data active means activity change below about -65%; inconclusive means mostly about -30% to -63%
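AlphaScreen with 125 nM GST-E1A and 125 nM His-CtBP (5X stocks) in Tris pH 8.0, 300 mM NaCl, BSA, Tween 20, TCEP. Compounds preincubated 2 h at 37 deg C, then glutathione donor/nickel acceptor beads added for 1 h at 37 deg C in dark.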
BAZ2B inh: inhibitors of human BAZ2B bromodomain | Potency, µM (series often up to 114 µM), actives largely listed as inhibitors | AlphaScreen BAZ2B-H3K14Ac peptide displacement | 4.4% of 360,000 active | Q9UIF8; further: nearly all actives have a fitted effect of over 60% in size
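Complex of BAZ2B and biotin-H3K14Ac (50 nM apiece) forms over 30 min at RT, then faces library compounds up to 110 uM for another 30 min; AlphaScreen beads added, 20 min dark incubation, luminescence read.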
TDP1 block: inhibitors of human tyrosyl-DNA phosphodiesterase TDP1; Q9NUW8; recombinant TDP1, AlphaScreen DNA substrate cleavage; Potency, µM (series often up to 130 µM), usual class: inhibitors; 0.28% of 350,000 active; AID 485290; further: nearly all actives have a fitted effect of over 40% in size
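Enzyme-compound mixtures sat 15 min at room temperature, followed by a 5 min reaction with 15 nM final substrate and 10 min with AlphaScreen beads. Recombinant human Tdp1 was used at 1 nM final.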
JMJD2E inh-1: JMJD2E demethylase inhibition by 8HQ compounds | JMJD2E demethylase, FDH-coupled NADH fluorescence | shares compounds with BAZ2B inh | 89% of 130 active | Potency, µM (top dose mostly 57 µM), actives largely listed as inhibitors
JMJD2E inh-2: confirmation of inhibitors of human JMJD2E demethylase; shares compounds with JMJD2A Tudor inh; Recombinant JMJD2E, FDH-coupled NADH fluorescence (FDH is formaldehyde dehydrogenase); Potency, µM (doses to about 56.8 µM), actives largely listed as inhibitors; 93% of 140 active; AID 2677
FDH counter: blocks Pseudomonas putida formaldehyde dehydrogenase, flagging JMJD2E artifacts; Potency, µM (titrated, usually from 56.7 µM), hits mostly inhibitors; 10% of 140 active; AID 2680; FDH enzyme assay, NADH fluorescence kinetic; shares compounds with JMJD2A Tudor inh
JMJD2E MALDI inh: human KDM4E demethylase inhibition. shares compounds with JMJD2A Tudor inh. recombinant JMJD2E demethylation, MALDI-TOF-MS. Potency, µM, usual class: inhibitors. 90% of 45 active. AID 2688;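 active means compounds whose IC50 for blocking JMJD2E demethylation is below 100 µM; inconclusive means dose dependent effect but IC50 above 100 µM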
Of the large screens only hits and unclear results are named; the others gave an inactive call (follow-up assays come after a bar, where shown). An excerpt weighted towards active compounds, which were near 5.3% of everything screened. Unless noted, the call rests on the fitted dose curve; in most records, active means well fitted inhibition curve with a large enough effect; inconclusive means small, poorly fitted or top-dose-only effect; inactive means no such curve, though single readings can be large or run the other way.

Oc1cc(NCc2ccc(F)cc2)cc2cccnc12	BAZ2B inh inconclusive (no result: Six1-Eya2 inh, CtBP-E1A inh) | JMJD2E inh-1 36µM | JMJD2E inh-2 inconclusive | FDH counter inactive | JMJD2E MALDI inh 75
CCOc1ccccc1CNS(=O)(=O)c1cc2c(cc1C)NC(=O)CO2	none (no result: Six1-Eya2 inh, CtBP-E1A inh)
Oc1ccc(CNc2ccc(C(F)(F)F)cc2Cl)c2cccnc12	BAZ2B inh 79µM (no result: Six1-Eya2 inh, HP1b binding inh, JMJD2A Tudor inh, CtBP-E1A inh, TDP1 block) | JMJD2E inh-1 11µM | JMJD2E inh-2 11µM | FDH counter inactive
O=C(C=Cc1ccccc1Cl)c1ccccc1	none (no result: BAZ2B inh, TDP1 block)
O=c1c2ccccc2cnn1Cc1ccc(Cl)c(Cl)c1	none (no result: TDP1 block)
O=S(=O)(Nc1ccc(N2CCOCC2)cc1)c1cccs1	none
CN(C)CCCNc1cc(O)c2ncccc2c1	JMJD2A Tudor inh 35µM, BAZ2B inh 8.9µM (no result: Six1-Eya2 inh, CtBP-E1A inh) | JMJD2E inh-1 28µM | JMJD2E inh-2 28µM | FDH counter inactive | JMJD2E MALDI inh inconclusive
CCc1ccc(-n2nc(C)c3c(C)cc(=O)n(CC(=O)Nc4ccccc4C(=O)OC)c32)cc1	none (no result: Six1-Eya2 inh, CtBP-E1A inh)
O=C(CNC(=O)Cc1ccccc1)N=Nc1c(O)[nH]c2ccccc12	none
Oc1ccc(CNc2ccccn2)c2cccnc12	JMJD2A Tudor inh 40µM (no result: Six1-Eya2 inh, HP1b binding inh, CtBP-E1A inh, BAZ2B inh) | JMJD2E inh-1 7.9µM | JMJD2E inh-2 11µM | FDH counter inactive | JMJD2E MALDI inh 33
O=C(NCCCO)C(=O)NCC(c1ccc2c(c1)OCO2)N1CCOCC1 (stereo unspecified)	none (no result: Six1-Eya2 inh, CtBP-E1A inh)
Oc1ccc(CNc2ccccc2F)c2cccnc12	Six1-Eya2 inh -91, HP1b binding inh 1.4µM, JMJD2A Tudor inh 79µM, CtBP-E1A inh -94, BAZ2B inh 14µM | JMJD2E inh-1 5.8µM | JMJD2E inh-2 1.4µM | FDH counter inactive
Oc1cc(Nc2ccc(N3CCCCC3)cc2)cc2cccnc12	BAZ2B inh 35µM (no result: Six1-Eya2 inh, HP1b binding inh, JMJD2A Tudor inh, CtBP-E1A inh, TDP1 block) | JMJD2E inh-1 28µM | JMJD2E inh-2 28µM | FDH counter inactive | JMJD2E MALDI inh 34
Oc1cccc2cc(CNc3ccccc3F)cnc12	none (no result: Six1-Eya2 inh, HP1b binding inh, JMJD2A Tudor inh, CtBP-E1A inh, BAZ2B inh, TDP1 block) | JMJD2E inh-1 inconclusive | JMJD2E inh-2 3.2µM | FDH counter inactive
COCCn1c(SCC(=O)Nc2ccccc2OC)nc2c(oc3ccccc32)c1=O	none
Oc1cccc2cc(NCc3ccccc3F)cnc12	none (no result: Six1-Eya2 inh, HP1b binding inh, JMJD2A Tudor inh, CtBP-E1A inh, BAZ2B inh, TDP1 block) | JMJD2E inh-1 32µM | JMJD2E inh-2 20µM | FDH counter inactive
c1ccc(-n2cnc3ccccc32)cc1	none
COc1cc2[nH]c(=O)n(CCCC(=O)N(C)Cc3ccccc3)c(=O)c2cc1OC	none (no result: Six1-Eya2 inh, CtBP-E1A inh)
Oc1ccc(-c2nn[nH]n2)c2cccnc12	JMJD2A Tudor inh 14µM (no result: Six1-Eya2 inh, HP1b binding inh, CtBP-E1A inh, BAZ2B inh) | JMJD2E inh-1 2.9µM | JMJD2E inh-2 2.6µM | FDH counter inactive | JMJD2E MALDI inh 26
O=C(c1ccc2c(=O)n(CCc3ccccc3)c(=O)[nH]c2c1)N1CCN(c2ccc(Cl)cc2)CC1	none (no result: Six1-Eya2 inh, CtBP-E1A inh)
CCOc1ccccc1CNC(=O)C1CCN(C2=NS(=O)(=O)C(c3ccc(C)c(C)c3)=C2C)CC1	none (no result: Six1-Eya2 inh, CtBP-E1A inh)
Oc1ccc(CNc2ccccc2C(F)(F)F)c2cccnc12	JMJD2A Tudor inh 56µM (no result: Six1-Eya2 inh, HP1b binding inh, CtBP-E1A inh, BAZ2B inh) | JMJD2E inh-1 4µM | JMJD2E inh-2 13µM | FDH counter inactive | JMJD2E MALDI inh 11
COc1ccccc1CNC(=O)c1cccn1-c1nnc(N2CCCCC2)s1	BAZ2B inh inconclusive (no result: Six1-Eya2 inh, CtBP-E1A inh)
Oc1ccc(CCc2ccccc2F)c2cccnc12	none (no result: Six1-Eya2 inh, HP1b binding inh, CtBP-E1A inh, BAZ2B inh) | JMJD2E inh-1 10µM | JMJD2E inh-2 13µM | FDH counter inactive | JMJD2E MALDI inh 29
